PNC inhibitor – perinucleolar compartment assembly inhibition. PC3M PTB-GFP, PNC prevalence imaging, 16 h; stronger effect = lower value. AID 2417. activity change (PNC), negative = inhibition, % at 10 µM. 140,000 compounds, 3.1% hits;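 active means readout at or below -70, meaning at least 70% loss of cells showing the perinucleolar compartment, a nuclear body marking cancer cells; inconclusive means readout between -30 and a set limit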;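 further: plate controls were DMSO wells for no effect and camptothecin positive control wells for full effect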
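Read-out is percentage of cells bearing a perinucleolar compartment, from automated 20x imaging of fixed, Hoechst-stained PC3M PTB-GFP cells. Cells were seeded 4 h, then exposed 16 h to compound (23 nl of library stock) in duplicate plates.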
HPGD inh – inhibitors of human 15-hydroxyprostaglandin dehydrogenase (HPGD) | P15428 | purified HPGD, NADH fluorescence kinetic, PGE2 substrate | Potency, µM, without a hit: at the highest dose activity change, negative = inhibition, usual class: inhibitors | 150,000 compounds, 4.3% hits | AID 894; further: potency means the concentration at half of the fitted maximal effect
Target sequence (P15428 whole entry, looked up): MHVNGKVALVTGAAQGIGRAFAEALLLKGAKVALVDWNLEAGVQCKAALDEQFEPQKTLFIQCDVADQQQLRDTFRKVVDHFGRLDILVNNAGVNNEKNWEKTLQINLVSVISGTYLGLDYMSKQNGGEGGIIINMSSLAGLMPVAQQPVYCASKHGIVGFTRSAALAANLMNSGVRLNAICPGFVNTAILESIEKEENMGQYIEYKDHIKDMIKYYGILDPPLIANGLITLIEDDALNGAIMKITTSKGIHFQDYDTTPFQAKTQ
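20 nM HPGD preincubated 15 min at room temperature with compound in 50 mM Tris-HCl pH 8, 0.01% Tween 20. Started with 1 mM NAD+ and 30 uM prostaglandin E2; NADH fluorescence (360/450 nm) read 5 times over 30-s intervals, last minus first.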
ALDH1A1 block – blocks purified human ALDH1A1 activity; AID 1030; Potency, µM (series often up to 75.3 µM), for the others: top-dose activity, negative = inhibition, hits mostly inhibitors; P00352; 220,000 compounds, 7.3% hits; Purified ALDH1A1, NADH fluorescence, propionaldehyde substrate;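 further: potency means the concentration at half of the fitted maximal effect; plate controls were no enzyme wells and a reference inhibitor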
The depositor's hits bear a star; ? = inconclusive; · = no result shown; [ ] = remark or other dose. Compounds with a hit are over-represented: about 11% of the library has one in this group of screens. Unless noted, the call rests on the fitted dose curve; in most records, active means well fitted inhibition curve with a large enough effect (not every such curve was filed as active); inconclusive means small, poorly fitted or top-dose-only effect, or another doubt; inactive means no such curve, though single readings can be large or run the other way. Unless noted, on the % scale 0 is the no-effect control and ±100 the full control effect.

SMILES	PNC inhibitor	HPGD inh	ALDH1A1 block
Cc1cc(-c2ccccc2C(=O)NC2CCCCC2)on1	·	·	3%
COCCN(Cc1cc2cc(C)cc(C)c2nc1Cl)C(=O)Nc1ccccc1	60	-10%	-5%
Cn1c(N)c(C(=O)COC(=O)[C@H](Cc2ccccc2)N2C(=O)c3ccccc3C2=O)c(=O)n(C)c1=O	?	-10%	?
Cc1cc(C)cc(NC(=O)CSc2nnc(-c3ccccc3Br)o2)c1	-19	-19%	-7%
CC(C)(C)NC(=O)C(=O)NNC(=O)c1cccc([N+](=O)[O-])c1	·	·	5%
CCNc1ccc(S(=O)(=O)N(C)C)cc1NCC(=O)Nc1ccccc1F	17	0%	20µM*
CCOC(=O)/C=C/C(=O)OCC(=O)Nc1ccc(Cl)cn1	10	-14%	?
O=C(NP(=O)(N1CCCC1)N1CCCC1)C1=C(N2CCOCC2)/C(=C/c2cccc([N+](=O)[O-])c2)CC1	·	·	10µM*
O=S(=O)(NCc1ccccc1)c1ccc(S(=O)(=O)N(Cc2cccs2)CC2CCCO2)cc1 (centres undefined)	?	1%	14%
CNC(=O)C12N=CNN=C1N(C)C(=O)N2C (centres undefined)	·	·	10%
O=C(CN1C(=O)/C(=C\c2ccc(F)cc2)Oc2ccccc21)NCc1ccco1	15	?	?
COc1cccc(Cn2c(=O)c(CCc3ccccc3)nc3cncnc32)c1	·	·	-9%
OC(Cc1cccnc1)(Cc1cccnc1)c1cc2ccccc2[nH]1	?	1%	10%
O=C(O)c1[nH]c2ccc(Br)cc2c1CCN1C(=O)c2cccc([N+](=O)[O-])c2C1=O	·	·	32µM*
CCn1c2ccccc2c2nnc(SCC(=O)N3CC(C)OC(C)C3)nc21 (centres undefined)	28	14µM*	20µM*
COc1ccccc1NS(=O)(=O)c1cccc(C(=O)N/N=C2\CC(=O)CC(C)(C)C2)c1	8	-20%	-3%
Nc1c(C(=O)NCCc2ccc(Cl)cc2)sc2ccc(S(=O)(=O)N3CCCCC3)cc12	-26	-28%	-1%
Cc1cc(NS(=O)(=O)c2ccc(NC(=O)C(CC(C)C)N3C(=O)c4ccccc4C3=O)cc2)nc(C)n1 (centres undefined)	10	-5%	6%
Cc1ccc(C(=O)NCC(=O)NCC(=O)OCC(=O)c2ccc([N+](=O)[O-])cc2)cc1	29	-14%	1µM*
Cc1cc(C)c(O)c(N)c1	·	·	25µM*
COc1cc2c3nnc(-c4ccc(F)cc4)c-3cn(Cc3ccc(C)cc3)c2cc1OC	-17	-16%	4.5µM*
CCN1C(C)=C(C(=O)OC)C(c2ccccc2)N2C(=O)[C@](O)(C(=O)OC)C(c3ccccc3)C(C(C)=O)=C12 (some centres undefined)	·	·	5%[13.5 µM]
COc1cccc(OC)c1Nc1nc(C)nc2c1nnn2Cc1ccccc1Cl	·	·	4%
CCN(CC)CC#CCC(C)(c1ccccc1)c1ccccc1	1	-11%	5%
CC(C)(C)c1ccc(OC(=O)c2ccc3nsnc3c2)cc1	?	-29%	-18%
SMILES	PNC inhibitor	HPGD inh	ALDH1A1 block
CCCCn1c(CN2CCN(c3cccc(Cl)c3)CC2)nc2c1c(=O)n(C)c(=O)n2C	-12	-21%	16µM*
COC(=O)/C(=C/c1cn(C)c2ccccc12)[N+](=O)[O-]	?	3.5µM*	1.8µM*
COc1ccc(C(=O)NCc2cn3c(C)csc3n2)cc1OC	-100*	-10%	11%
COc1ccc(-n2nnnc2SCC(=O)c2ccc3c(c2)OCCO3)c(OC)c1	?	-15%	?
CC(C)C(c1nnnn1Cc1ccc2c(c1)OCO2)N1CCN(c2ccccc2)CC1 (centres undefined)	9	-9%	-5%
CC(=O)Nc1ccc2nc(SCC(=O)Nc3ccc(N4CCOCC4)c(Cl)c3)sc2c1	106	-1%	?
C=CCSC1=N/C(=C\c2cc(OCC)c(OC(C)=O)c([N+](=O)[O-])c2)C(=O)S1	-116*	6.3µM*	0%
Cc1cccnc1NC(=S)Nc1ccc(Cl)c(Cl)c1	·	·	-13%
COc1ccc(C(=O)CSc2nc3ccccc3n2CC(=O)NC(C)(C)C)cc1	54	-2%	2.2µM*
COc1ccc(C2=NO[C@@H]3[C@@H]4C[C@@H]([C@H]5C(=O)N(C)C(=O)[C@@H]45)[C@H]23)c(OC)c1	·	·	2%
Cc1ccc(NC(=O)c2ccccc2NC(=O)CCC(=O)O)cc1	?	-13%	-1%
Cc1c(C(=O)NN)sc(-c2ccccc2)c1C#N	·	·	1.3µM*
Cc1ccc(CSc2nnc(-c3ccco3)n2N)cc1	-7	-16%	3%
CCCCOc1ccc(S(=O)(=O)n2c(C)nc3ccccc32)cc1	-25	-6%	20%
COc1ccc(-n2c(=S)[nH]c3cc(C(=O)NC4CCCCC4)ccc3c2=O)c(OC)c1	·	·	0.1µM*
O=C(O)CC(NC(=O)COc1ccccc1)c1cccc([N+](=O)[O-])c1 (centres undefined)	·	·	9%
Cc1c(CCOC(=O)CC23CC4CC(CC(C4)C2)C3)sc[n+]1Cc1ccccc1	36	6%	?
